PNC assembly inh – perinucleolar compartment assembly inhibition; PC3M PTB-GFP, PNC prevalence imaging, 16 h; active compounds read low; AID 2417; 140,000 compounds, 3.1% hits; activity change (PNC), negative = inhibition, % at 10 µM;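 active = readout at or below -70, meaning at least 70% loss of cells showing the perinucleolar compartment, a nuclear body marking cancer cells; inconclusive = readout between -30 and a set limit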;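 note: plate controls were DMSO wells for no effect and camptothecin positive control wells for full effect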
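Compounds are pinned in duplicate onto adhered PC3M cells stably expressing GFP-tagged PTB and incubated 16 h at 37 C. Cells are then fixed, nuclei stained with Hoechst, and PNC-positive cells counted.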
12-hLO inh – blocks human 12-lipoxygenase activity | Potency, µM (highest dose often 57.1 µM), without a hit: at the top dose activity change, negative = inhibition, usual class: inhibitors | P18054 | 150,000 compounds, 0.12% hits | AID 1452 | purified 12-hLO, xylenol orange hydroperoxide absorbance; note: potency is the fitted concentration of half-maximal effect; nearly all actives have a fitted effect of over 55% in size
Target sequence (P18054 whole entry, looked up): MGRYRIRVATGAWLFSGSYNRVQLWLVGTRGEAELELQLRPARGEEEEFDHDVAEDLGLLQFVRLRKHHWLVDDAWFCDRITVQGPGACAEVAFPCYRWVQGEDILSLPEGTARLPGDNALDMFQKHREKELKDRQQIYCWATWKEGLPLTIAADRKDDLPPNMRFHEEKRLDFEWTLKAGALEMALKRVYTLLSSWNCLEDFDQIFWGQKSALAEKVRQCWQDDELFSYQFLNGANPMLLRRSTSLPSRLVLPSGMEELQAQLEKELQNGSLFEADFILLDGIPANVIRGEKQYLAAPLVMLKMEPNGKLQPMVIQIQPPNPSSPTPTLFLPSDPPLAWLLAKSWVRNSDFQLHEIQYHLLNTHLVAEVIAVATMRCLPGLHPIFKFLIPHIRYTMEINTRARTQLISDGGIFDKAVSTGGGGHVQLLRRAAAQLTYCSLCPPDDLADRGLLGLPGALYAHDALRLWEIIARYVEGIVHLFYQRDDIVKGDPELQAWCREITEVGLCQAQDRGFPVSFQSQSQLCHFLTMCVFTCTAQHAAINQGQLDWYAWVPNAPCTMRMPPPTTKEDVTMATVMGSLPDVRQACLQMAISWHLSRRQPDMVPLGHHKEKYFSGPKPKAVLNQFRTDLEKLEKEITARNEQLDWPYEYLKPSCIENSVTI
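150 nM 12hLO, 25 mM Hepes pH 7.0 + 0.01% Triton X-100; cpd preinc 15 min RT; 40 uM arachidonic acid, 30 min RT; Fe-XO 30 min; A573/A405 ratio as read-out.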
IMPase Li inh – IMPase inhibition in cells with lithium potentiation; CHO-M1 cells, IP1 TR-FRET (IP-One), carbachol + lithium; Potency, µM (doses to about 59.4 µM), inactives show top-dose activity, negative = IMPase inhibition, most hits filed as inhibitors; 210,000 compounds, 0.35% hits; AID 1457;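 note: IP1 builds up when IMPase is blocked and the TR-FRET signal falls; potency is the fitted concentration of half-maximal effect; plate controls were basal vehicle for no effect and high inhibitor control for full effect; nearly all actives have a fitted effect of over 50% in size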
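Readout is a homogeneous TR-FRET IP1 immunoassay (Ex 320, Em 665 and 620), where raised cytosolic IP1 lowers signal. Cells were CHO-M1 treated 30 min at 37C with test compounds plus a little lithium; AC50 values came from Hill-equation fitting.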
HPGD inh – inhibitors of human 15-hydroxyprostaglandin dehydrogenase (HPGD); P15428; purified HPGD, NADH fluorescence kinetic, PGE2 substrate; AID 894; 150,000 compounds, 4.3% hits; Potency, µM, for inactives: at the top dose activity change, negative = inhibition, most hits filed as inhibitors; active = well fitted inhibition curve with a large enough effect, not every such curve was filed as active; inconclusive = small, poorly fitted or top-dose-only effect, or another doubt; inactive = no such curve, though single readings can be large or run the other way; note: potency is the fitted concentration of half-maximal effect
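20 nM HPGD preincubated 15 min at room temperature with compound in 50 mM Tris-HCl pH 8, 0.01% Tween 20. Started with 1 mM NAD+ and 30 uM prostaglandin E2; NADH fluorescence (360/450 nm) read 5 times over 30-s intervals, last minus first.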
IMPase cell inh – cell-permeable inhibitors of inositol monophosphatase (IMPase). P97697. CHO-M1 cells, IP1 accumulation, HTRF TR-FRET ratio. inhibition (IP1 accumulation), % at 46.1 µM. 120,000 tested, under 10 active; active = well fitted curve in the direction sought with a large enough effect in the signal ratio, not every such curve was filed as active; inconclusive = small, poorly fitted or top-dose-only effect, or a change in a side signal; inactive = no such curve, though single readings can be large or run the other way; the % refers to the signal ratio;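 note: cells stimulated with carbachol in lithium chloride buffer; plate controls were DMSO basal wells for no effect and reference inhibitor wells for full effect; higher means more IMPase inhibition seen as more IP1 and lower FRET ratio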
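Measured: the HTRF emission ratio (665/620 nm) plus the 620 nm donor channel, each fitted to the Hill equation to give AC50. Cells were CHO-M1 given compounds up to 46 uM and a 30 min carbachol stimulation at 37C.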
15-hLO-2 inh – inhibitors of human 15-lipoxygenase 2 (ALOX15B) | purified 15hLO-2, xylenol orange hydroperoxide absorbance | 110,000 compounds, 0.56% hits | Potency, µM (highest dose often 57.1 µM), without a hit: top-dose activity change, negative = inhibition, hits mostly inhibitors | O15296; note: potency is the fitted concentration of half-maximal effect; nearly all actives have a fitted effect of over 60% in size
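Purified human 15hLO-2 (50 nM) preincubated 15 min with compound, then 45 uM arachidonic acid for 90 min at RT in 25 mM Hepes pH 7.5, 0.01% Triton X-100. Hydroperoxide detected by Fe-xylenol orange; 573/405 nm absorbance ratio.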
* = called active by the depositor; ? = inconclusive; nt = not tested or not shown; [ ] = another dose, or the depositor's remark. Rows were chosen to be rich in hits. Some 5.4% of all compounds tested hit in one or more screens of this group. Unless noted, calls come from the whole dose curve; as a rule, active = well fitted curve in the direction sought with a large enough effect; inconclusive = small, poorly fitted or top-dose-only effect, or another doubt; inactive = no such curve, though single readings can be large; an effect the other way counts as inactive or inconclusive. Unless noted, % is set by controls: 0 for no effect and ±100 for the full control effect.

SMILES	PNC assembly inh	12-hLO inh	IMPase Li inh	HPGD inh	IMPase cell inh	15-hLO-2 inh
Cc1ccc(C(=O)CSc2nsc(C)c2C#N)cc1	53	-5%	21%[38.3 µM]	22µM*	-24[1.84 µM]	-5%[11.4 µM]
O=C(NCc1nc2ccccc2[nH]1)[C@H]1C[C@@H]1[C@H](NP(=O)(c1ccccc1)c1ccccc1)c1ccccc1	nt	4%	-2%	-10%	nt	38%
CN(C)C(=O)c1ccc(-c2cc(NCc3cccnc3)ncn2)cc1	nt	nt	10%	nt	nt	-8%
CCCn1c(C)nc2c(N3CCOCC3)nc(C)nc21	nt	-1%	-9%	-4%	nt	0%
CC[C@]1(O)C[C@H]2CN(CCc3c([nH]c4ccccc34)[C@](C(=O)OC)(c3cc4c(cc3OC)N(C=O)[C@H]3[C@@](O)(C(=O)OC)[C@H](OC(C)=O)[C@@]5(CC)C=CCN6CC[C@]43[C@H]65)C2)C1	nt	-5%	nt	nt	2	51%
COc1cc(-c2nnc(CSc3nnc(N)s3)o2)cc(OC)c1OC	?	-3%	-7%	-11%	nt	nt
Cc1ccc(/C=C/C(=O)NC2CCCCCCC2)o1	30	0%	1%	3.5µM*	nt	nt
COC(=O)[C@@H]1CCCN1C(=O)[C@H]1C[C@@H]1[C@H](NC(=O)OCc1ccccc1)c1ccccc1	nt	-3%	-7%	-3%	nt	1%
COc1cc(NC(=S)NCCC(c2ccccc2)c2ccccc2)cc(OC)c1	24	22µM*	5%	-20%	nt	nt
c1ccc(CCNc2ncnc3c2cnn3-c2ccccc2)cc1	18	-7%	3%	16µM*	-3	nt
CC(C)(C)c1nc2ccccc2c2nnc(SCC(=O)NCc3ccco3)n12	-19	4%	6%[38.3 µM]	16µM*	0	-6%
O=C(CCSc1nnc2scc(-c3ccccc3)n12)NCc1ccc2c(c1)OCO2	37	-7%	36%[38.3 µM]	?	-11	-2%
CC(C)(C)c1c2c(c(C(C)(C)C)c3c1OCN(Cc1ccccc1)C3)OCN(Cc1ccccc1)C2	nt	-22%[11.4 µM]	-8%	-8%	nt	-2%[11.4 µM]
O=C(O)c1ccc(F)c(S(=O)(=O)Nc2cccc(F)c2)c1	nt	-3%	nt	0%	nt	nt
CCN(CC)CCNC(=O)c1ccc(Cc2nc3ccccc3[nH]2)cc1	nt	3%	nt	0%	nt	nt
Cc1nn(-c2ccccc2)c(Cl)c1C(=O)NC1CCCCC1	nt	nt	11%	nt	nt	nt
CCn1ncc([N+](=O)[O-])c1C(=O)Nc1ccc(C(=O)N2CCCCC2)cc1	15	-1%	-1%	2.2µM*	nt	nt
CCCOc1ccc(/C(O)=C2/C(=O)C(=O)N(CCOC)C2c2cccnc2)cc1 (stereo not given)	13	-4%	11µM*	-23%	-12	-12%
Cc1ccc2oc3c(c(=O)c2c1)C(c1cccc(O)c1)N(Cc1ccccc1Cl)C3=O (stereo not given)	nt	nt	nt	nt	-8	nt
Cc1nn(-c2cccc(Cl)c2)c(Cl)c1/C=N/NC(=O)c1cccnc1	-86*	-2%	9%	-2%	nt	nt
COc1ccc(-c2[nH]c(-c3ccc4c(c3)OCO4)nc2-c2ccccc2)cc1	-21	-22%	1%[38.3 µM]	?	-6	65%
N=C1Sc2ccccc2C2=NCCCN12	nt	?	18%	2.2µM*	13	13µM*
N#CCCn1c(Cl)nc2ccccc21	-86*	0%	-7%[38.3 µM]	-7%	-1	1%
Cc1sc2nc(CSc3ccccc3)nc(N3CCN(C)CC3)c2c1C	27	1%	14%	-6%	nt	nt
CCOC(=O)N/N=C/c1ccc(OCCSc2ccc(Cl)cc2)c(OCC)c1	0	-1%	-7%	16µM*	nt	nt
Cc1ccc(O)c(C(=O)c2cnc3c(c2)COc2ccccc2-3)c1	?	1%	10%	13µM*	8	nt
N#C/C(=C\c1c(N2CCOCC2)nc2ccccn2c1=O)S(=O)(=O)c1ccccc1	1	?	-4%[38.3 µM]	2µM*	-4	-29%
CC(OC(=O)Cc1ccc(Cl)cc1)C(=O)NCCC1=CCCCC1 (stereo not given)	4	-4%	7%	-14%	nt	nt
CCc1cc2c(=O)[nH]c(Cc3ccccc3)nc2s1	-108*	-6%	13%[38.3 µM]	-5%	-1	-3%
C=CC(=O)OCCCC	nt	1%	-10%	?	nt	9%

Screens: PubChem, National Center for Advancing Translational Sciences (NCATS)
